# Results published in publication PMC5540273 (PLoS ONE, 2017).
# Where two headings read alike, the source gives them in different places.
# Assays:
# FGFR1 = settings: concentration: 1 μM, replicates: in singlicate; n = 1
# FGFR2 = settings: concentration: 1 μM, replicates: in singlicate; n = 1
# FGFR3 = settings: concentration: 1 μM, replicates: in singlicate; n = 1
# FGFR4 = settings: concentration: 1 μM, replicates: in singlicate; n = 1
# FGR = settings: concentration: 1 μM, replicates: in singlicate; n = 1
# FLT1 = settings: concentration: 1 μM, replicates: in singlicate; n = 1
# FLT3-autoinhibited = settings: concentration: 1 μM, replicates: in singlicate; n = 1
# FLT3 = settings: concentration: 1 μM, replicates: in singlicate; n = 1
# FLT4 = settings: concentration: 1 μM, replicates: in singlicate; n = 1
# FRK = settings: concentration: 1 μM, replicates: in singlicate; n = 1
# FYN = settings: concentration: 1 μM, replicates: in singlicate; n = 1
# GAK = settings: concentration: 1 μM, replicates: in singlicate; n = 1
# GCN2(Kin.Dom.2,S808G) = tested on: T1, GCN2(Kin.Dom.2,S808G); settings: concentration: 1 μM, replicates: in singlicate; n = 1
# T1 construct: gene EIF2AK4
# GRK1 = settings: concentration: 1 μM, replicates: in singlicate; n = 1
# GRK2 = tested on: T2, GRK2; settings: concentration: 1 μM, replicates: in singlicate; n = 1
# T2 construct: gene ADRBK1
# GRK3 = tested on: T3, GRK3; settings: concentration: 1 μM, replicates: in singlicate; n = 1
# T3 construct: gene ADRBK2
# GRK4 = settings: concentration: 1 μM, replicates: in singlicate; n = 1
# GRK7 = settings: concentration: 1 μM, replicates: in singlicate; n = 1
# GSK3A = settings: concentration: 1 μM, replicates: in singlicate; n = 1
# GSK3B = settings: n = 1
# [1] = concentration: 1 μM, replicates: in singlicate
# 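Also: KINOMEscan kinase panel screen.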
structure (smiles),measurement,setting,value
Cl.Cl.NCC(NCc1ccc(-c2ccnc3[nH]ccc23)s1)c1ccccc1 (centres unmarked) [GSK1321565],%Inh,FGFR1,4%
same,%Inh,FGFR2,0%
same,%Inh,FGFR3,19%
same,%Inh,FGFR4,1%
same,%Inh,FGR,23%
same,%Inh,FLT1,18%
same,%Inh,FLT3-autoinhibited,12%
same,%Inh,FLT3,75%
same,%Inh,FLT4,5%
same,%Inh,FRK,0%
same,%Inh,FYN,0%
same,%Inh,GAK,34%
same,%Inh,"GCN2(Kin.Dom.2,S808G)",0%
same,%Inh,GRK1,50%
same,%Inh,GRK2,0%
same,%Inh,GRK3,37%
same,%Inh,GRK4,82%
same,%Inh,GRK7,83%
same,%Inh,GSK3A,0%
same,%Inh,GSK3B; [1],0%
CN1CCN(Cc2cccc(-c3ccc4c(Nc5ccc(Oc6ccccc6)cc5)ccnc4c3)c2)CC1 [GW578342],%Inh,FGFR1,22%
same,%Inh,FGFR2,0%
same,%Inh,FGFR3,17%
same,%Inh,FGFR4,0%
same,%Inh,FGR,92.4%
same,%Inh,FLT1,45%
same,%Inh,FLT3-autoinhibited,36%
same,%Inh,FLT3,93.2%
same,%Inh,FLT4,43%
same,%Inh,FRK,19%
same,%Inh,FYN,83%
same,%Inh,GAK,3%
same,%Inh,"GCN2(Kin.Dom.2,S808G)",0%
same,%Inh,GRK1,1%
same,%Inh,GRK2,2%
same,%Inh,GRK3,37%
same,%Inh,GRK4,0%
same,%Inh,GRK7,0%
same,%Inh,GSK3A,16%
same,%Inh,GSK3B; [1],0%
COc1cccc(C2=C(Nc3ccc(Cl)c(C(=O)O)c3)C(=O)NC2=O)c1 [SB-390769],%Inh,FGFR1,8%
same,%Inh,FGFR2,0%
same,%Inh,FGFR3,15%
same,%Inh,FGFR4,25%
same,%Inh,FGR,24%
same,%Inh,FLT1,25%
same,%Inh,FLT3-autoinhibited,0%
same,%Inh,FLT3,0%
same,%Inh,FLT4,47%
same,%Inh,FRK,32%
same,%Inh,FYN,17%
same,%Inh,GAK,8%
same,%Inh,"GCN2(Kin.Dom.2,S808G)",100%
same,%Inh,GRK1,100%
same,%Inh,GRK2,0%
same,%Inh,GRK3,59%
same,%Inh,GRK4,14%
same,%Inh,GRK7,0%
same,%Inh,GSK3A,56%
same,%Inh,GSK3B; 1 µM,34%
CC(C)c1nc(-c2cccc(NS(=O)(=O)c3c(F)cccc3F)c2F)c(-c2ccnc(Nc3ccc(N4CCOCC4)nc3)n2)s1 [GSK2008607],%Inh,FGFR1,60%
same,%Inh,FGFR2,82%
same,%Inh,FGFR3,67%
same,%Inh,FGFR4,48%
same,%Inh,FGR,98.7%
same,%Inh,FLT1,98.6%
same,%Inh,FLT3-autoinhibited,0%
same,%Inh,FLT3,70%
same,%Inh,FLT4,99.9%
same,%Inh,FRK,98.8%
same,%Inh,FYN,98.2%
same,%Inh,GAK,96.1%
same,%Inh,"GCN2(Kin.Dom.2,S808G)",100%
same,%Inh,GRK1,100%
same,%Inh,GRK2,0%
same,%Inh,GRK3,0%
same,%Inh,GRK4,0%
same,%Inh,GRK7,0%
same,%Inh,GSK3A,53%
same,%Inh,GSK3B; [1],21%
